From PubChem BioAssay (Tox21) come the findings set out here.

Each structure is given as a SMILES string. “And” between values parts separate entries of the source, which are not always exact repeats. Equal values may be shown once. Results filed as inconclusive are left out. A call without a number means that no potency is given here. Where a structure was tested more than once in an assay, its records may differ in their call. The source made the active and inactive calls. Calls come from the whole dose curve; as a rule, active = well fitted inhibition curve with a large enough effect in the repeat runs; inconclusive = weak or mixed curves; inactive = flat fitted curve, though single readings scatter.
Potency is the fitted concentration of half-maximal effect.

Sequence of Voltage-gated inwardly rectifying potassium channel KCNH2 (Homo sapiens) (Q12809 whole entry, looked up): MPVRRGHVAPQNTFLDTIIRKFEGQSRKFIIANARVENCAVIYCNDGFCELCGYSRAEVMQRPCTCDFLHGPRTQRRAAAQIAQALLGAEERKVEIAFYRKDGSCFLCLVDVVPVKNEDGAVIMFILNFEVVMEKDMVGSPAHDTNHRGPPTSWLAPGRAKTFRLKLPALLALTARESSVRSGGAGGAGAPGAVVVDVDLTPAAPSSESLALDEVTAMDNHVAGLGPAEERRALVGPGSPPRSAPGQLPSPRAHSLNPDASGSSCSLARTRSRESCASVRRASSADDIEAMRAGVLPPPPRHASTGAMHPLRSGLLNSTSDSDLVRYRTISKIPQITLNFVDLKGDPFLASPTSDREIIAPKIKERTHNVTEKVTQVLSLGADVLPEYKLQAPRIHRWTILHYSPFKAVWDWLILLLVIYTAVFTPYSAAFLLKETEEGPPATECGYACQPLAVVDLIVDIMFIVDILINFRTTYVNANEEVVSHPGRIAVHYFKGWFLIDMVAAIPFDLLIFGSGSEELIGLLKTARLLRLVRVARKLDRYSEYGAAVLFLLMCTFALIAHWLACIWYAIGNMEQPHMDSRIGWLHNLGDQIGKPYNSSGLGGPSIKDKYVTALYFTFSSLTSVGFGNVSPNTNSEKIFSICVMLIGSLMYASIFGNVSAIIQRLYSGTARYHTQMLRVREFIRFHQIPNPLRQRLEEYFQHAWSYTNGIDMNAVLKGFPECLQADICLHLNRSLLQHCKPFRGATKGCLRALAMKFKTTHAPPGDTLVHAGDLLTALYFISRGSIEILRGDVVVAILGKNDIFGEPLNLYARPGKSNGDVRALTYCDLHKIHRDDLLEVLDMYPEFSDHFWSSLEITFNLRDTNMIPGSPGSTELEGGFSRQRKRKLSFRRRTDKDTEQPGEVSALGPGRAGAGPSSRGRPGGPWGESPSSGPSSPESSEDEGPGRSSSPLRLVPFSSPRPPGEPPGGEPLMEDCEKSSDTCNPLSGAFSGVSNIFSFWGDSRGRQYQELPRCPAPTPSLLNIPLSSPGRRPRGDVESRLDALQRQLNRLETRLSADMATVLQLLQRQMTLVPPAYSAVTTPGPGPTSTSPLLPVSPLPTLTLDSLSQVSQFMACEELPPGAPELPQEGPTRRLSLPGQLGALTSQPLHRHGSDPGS

The target of the experiment is Voltage-gated inwardly rectifying potassium channel KCNH2 (Homo sapiens) (UniProt Q12809). Nature of the experiment: Human Ether-a-go-go-Related Gene (hERG) channel small molecule antagonists: fluorescence cell-based qHTS assay (AID 1671200). Note: nearly all actives have a fitted effect of over 50% in size. To be noted: hERG-U2OS cells, FluxOR thallium flux fluorescence; series mostly up to 76.8 µM. An excerpt:
National Center for Advancing Translational Sciences [NCATS]
U.S. Environmental Protection Agency [EPA]
National Institutes of Environmental Health Sciences [NIEHS]
National Toxicology Program [NTP]
U.S. Food and Drug Administration [FDA]
Mutations in the hERG channel cause Long QT (LQT) syndrome. LQT syndrome is a cardiac disorder which can cause ventricle arrhythmia and sudden death. Additionally, compounds which block the hERG channel can cause acquired LQT syndrome. Several FDA approved drugs have been removed from the market due to their hERG blocking activity. A cell-based hERG channel inhibition assay can be used to screen chemical compounds that inhibit hERG channel. This assay measures hERG channel activity using thallium ions as surrogate ions to measure potassium into the cells.
Tox21 Assay Protocol Summary:
hERG-U2OS cells were resuspended in culture medium and dispensed into 1536-well, black wall/clear-bottom plates at 1000cells/well/3uL using a Multidrop Combi dispenser (Thermo Fisher, Waltham, MA). After plates were incubated at 37 C overnight, 3 uL of Loading Buffer provided by FluxOR II Potassium Ion Channel Assay kit (Thermo, Carlsbad, CA) was added to each well. The assay plates were then incubated at room temperature in the dark for 1h. […] After the assay plates were incubated at room temperature for 10 min, 1 uL of Stimulus Buffer provided by FluxOR II Potassium Ion Channel Assay kit was added into each well and fluorescence intensity (480nm excitation/540nm emission) was continuously measured for 2 min at 1 second intervals using a Functional Drug Screening System (FDSS) 7000EX kinetic plate reader (Hamamatsu, Japan).
A general note: The hERG channel carries a current that helps repolarise heart muscle cells.
Regarding `COP(=S)(OC)Oc1nc(Cl)c(Cl)cc1Cl`, the Potency result was “inactive”. Under `Cc1nn(-c2cc(NS(C)(=O)=O)c(Cl)cc2Cl)c(=O)n1C(F)F` stands “inactive”; under `ClC1=C(Cl)[C@]2(Cl)[C@@H]3[C@H]4C[C@H]([C@@H]5O[C@H]45)[C@@H]3[C@@]1(Cl)C2(Cl)Cl`, “inactive”. For `COP(=S)(NC(C)C)Oc1ccc(C)cc1[N+](=O)[O-]` (stereo not given), the Potency result was “inactive”.

Take `COC(=O)c1cc(Oc2ccc(Cl)cc2Cl)ccc1[N+](=O)[O-]`: the Potency is 17.4 µM (active). Under `COC(=O)/C=C(\C)OP(=O)(OC)OC` stands “inactive”; under `COP(=O)(OC)O/C(=C\Cl)c1cc(Cl)c(Cl)cc1Cl`, “inactive”; under `O=C(NC(=O)c1c(F)cccc1F)Nc1ccc(Oc2ccc(C(F)(F)F)cc2Cl)cc1F`, 34.7 µM (active). Under `CC[C@]1(O)CC[C@H]2[C@@H]3CCC4=CCCC[C@@H]4[C@H]3CC[C@@]21C` stands “inactive”; under `C=CC(=O)[O][Sn]([CH2]CCC)([CH2]CCC)[CH2]CCC`, 6.16 µM (active).

On to `ClC(Cl)C(Cl)(Cl)Cl`, for which the Potency entry was “inactive”. Take `CC(C)C(Br)C(=O)NC(N)=O` (stereo not given): the Potency entry was “inactive”. Under `COCCC#N` stands “inactive”; under `c1ccc2c(c1)cc1ccc3cccc4ccc2c1c34`, “inactive”; under `[O]=[Cr](=[O])([OH])[O][Cr](=[O])(=[O])[OH]`, “inactive”. Under `CO/N=C(\C(=O)OC)c1ccccc1CO/N=C(\C)c1cccc(C(F)(F)F)c1` stands “inactive”; under `CC(C)Br`, “inactive”. Under `CCC1COC(Cn2cncn2)(c2ccc(Cl)cc2Cl)O1` (stereo not given) stands “inactive”. Regarding `CC1=C2C[C@H]3[C@@H](CC=C4C[C@@H](O)CC[C@@]43C)[C@@H]2CC[C@]12O[C@@H]1C[C@H](C)CN[C@H]1[C@H]2C`, the Potency entry was “inactive”.

In the case of `ClCBr`, the Potency result was “inactive”. Take `[Cl][Hg][c]1ccccc1`: the Potency is 17.4 µM (active). Under `CN=C=O` stands “inactive”; under `CC[N+]1(CC)CCC(OC(=O)C(O)(c2ccccc2)c2ccccc2)C1` (stereo not given), “inactive”; under `Cc1ccn2nc(S(=O)(=O)Nc3c(F)cccc3F)nc2n1`, “inactive”.

As to `C[C@H]1[C@H](c2ccc(Cl)cc2)SC(=O)N1C(=O)NC1CCCCC1`, the Potency was 38.9 µM (active). Under `CCCC[N+]1(C)CCCC1` (tested in a mixture with another compound) stands “inactive”; under `Nc1ccc(N=Nc2ccccc2)cc1`, “inactive”. Under `CCN(CC)C(=S)S` stands “inactive”.

With `CCC(C)Br` (stereo not given), the Potency result was “inactive”. Under `Oc1cc(Cl)cc(Cl)c1` stands “inactive”. Under `C[C@@H]1CC2=CC(=O)CC[C@@H]2[C@H]2CC[C@@]3(C)[C@@H](CC[C@]3(C)O)[C@@H]21` stands “inactive”; under `O=[N+]([O-])c1ccc(CCl)cc1`, “inactive”; under `CC[C@H](C)[C@H]1O[C@]2(C=C[C@@H]1C)C[C@@H]1C[C@@H](C/C=C(\C)[C@@H](O[C@H]3C[C@H](OC)[C@@H](O[C@H]4C[C@H](OC)[C@@H](NC)[C@H](C)O4)[C@H](C)O3)[C@@H](C)/C=C/C=C3\CO[C@@H]4[C@H](O)C(C)=C[C@@H](C(=O)O1)[C@]34O)O2`, “inactive”. Under `COP(=S)(OC)Oc1ccc([N+](=O)[O-])c(C)c1` stands “inactive”. On to `N#Cc1c2ccccc2cc2ccccc12`, for which the Potency entry is “inactive”.

Turning to `CCC(C)c1cccc(C(C)CC)c1O` (stereo not given), the Potency result was “inactive”. `CCn1cc[n+](C)c1` (tested in a mixture with another compound): the Potency entry is “inactive”. Under `CCCCCCCCCCCCCCn1cc[n+](C)c1` stands 3.9 µM (active) and 6.84 µM (active) and inactive. Under `CCCCc1ccccc1` stands “inactive”; under `CCCCC(CC)COC(=O)c1ccccc1C(=O)OCC(CC)CCCC` (stereo not given), “inactive”.
